# Reference: PubChem BioAssay (Tox21)
# Records with an inconclusive call do not appear. Entries that show only a call come without a potency. Unmarked numbers belong to inactive results. Active and inactive are the calls of the source. Calls come from the whole dose curve; as a rule, active = well fitted activation curve with a large enough effect in the signal ratio in the repeat runs (not every such curve was filed as active); inconclusive = weak or mixed curves, or effect the other way; inactive = no such curve, though single readings can be large or run the other way; the % refers to the signal ratio.
# Assay: qHTS assay for small molecule agonists of the antioxidant response element (ARE) signaling pathway (AID 743202)
# Conditions: HepG2 ARE-bla reporter, beta-lactamase FRET, 16 h; series mostly up to 73.3 µM
# Source text: U.S. Tox21 Program National Center for Advancing Translational Sciences [NCATS] NIH Chemical Genomics Center [NCGC] U.S. Environmental Protection Agency [EPA] National Institutes of Environmental Health Sciences [NIEHS] National Toxicology Program [NTP] U.S. Food and Drug Administration [FDA] Tox21 Assay Overview: Oxidative stress has been implicated in the pathogenesis of a variety of diseases ranging from cancer to neurodegeneration. The antioxidant response element (ARE) signaling pathway plays an important role in the amelioration of oxidative stress. The CellSensor ARE-bla HepG2 cell line (Invitrogen) can be used for analyzing the Nrf2/antioxidant response signaling pathway. Nrf2 (NF-E2-related factor 2) and Nrf1 are transcription factors that bind to AREs and activate these genes. The CellSensor ARE-bla Hep G2 cell line contains a beta-lactamase reporter gene under control of the Antioxidant Response Element (ARE) stably integrated into HepG2 cells. The activation of the report gene under culture conditions can be detected by fluorescence intensity. This cell line has been used to screen the Tox21 10K compound library to identify agonists that induce oxidative stress.
# Tox21 Assay Protocol Summary: The ARE-bla cells were dispensed at 2,000 cells/5 ul/well in 1536-well black wall/clear bottom plates using a Multidrop dispenser. After the assay plates were incubated at a 37 C/5% CO2 incubator for 5 hours, 23 nL of compounds dissolved in DMSO, positive controls or DMSO only was transferred to the assay plate by a pin tool. The plates were incubated at 37 C for 16 hours. After 1 uL of LiveBLAzer B/G FRET substrate was added using a Flying Reagent Dispenser, the plates were incubated at room temperature for 2 hours, and fluorescence intensity was measured by an Envision plate reader.
# Potency is the fitted concentration of half-maximal effect.
Compound,Potency,activation
C[C@@H]1C[C@H]2[C@@H]3CCC4=CC(=O)C=C[C@]4(C)[C@@]3(F)[C@@H](O)C[C@]2(C)[C@@]1(O)C(=O)COC(=O)c1ccncc1,inactive,
CC(C)(CO)[N+](=O)[O-],inactive,
COc1cc(C(=O)OCCCN2CCCN(CCCOC(=O)c3cc(OC)c(OC)c(OC)c3)CC2)cc(OC)c1OC,11.9 µM (active),
CC(=O)OC[C@H]1O[C@@H](n2ncc(=O)[nH]c2=O)[C@H](OC(C)=O)[C@@H]1OC(C)=O,inactive,
C=C1C(=C/C=C2\CCC[C@]3(C)[C@@H]([C@H](C)/C=C/[C@@H](O)C4CC4)CC[C@@H]23)C[C@@H](O)C[C@@H]1O,2.66 µM (active),
C1CCCNCCC1,inactive,
CCCC(=O)Nc1ccc(O)c(C(C)=O)c1,inactive,
COc1cc2nc(N3CCN(C(=O)C4COc5ccccc5O4)CC3)nc(N)c2cc1OC (stereo not given),inactive,
CO[C@@H]1[C@H](OC(=O)/C=C/C=C/C=C/C=C/C(=O)O)CC[C@]2(CO2)[C@H]1[C@@]1(C)O[C@@H]1CC=C(C)C,24.3 µM (active),
CCOc1ccc(O)cc1,61.1 µM (active),
CC(=O)c1ccc2c(c1)N(CCCN1CCC(CCO)CC1)c1ccccc1S2,inactive,
C=CCOc1ccccc1OCC(O)CNC(C)C (stereo not given),inactive,
c1cc(CCCc2ccncc2)ccn1,inactive,
CC1=CC[C@H](C(C)C)C=C1,54.5 µM (active),
O=C(O)CC(=O)C(=O)O,inactive,
C/C(=C(\CCOP(=O)(O)O)SC(=O)c1ccccc1)N(C=O)Cc1cnc(C)nc1N,,14.1% [at 8.36 µM]
Cc1cccc(Nc2ccccc2)c1,inactive,
O=C(NCC1CN(c2ccc(N3CCOCC3=O)cc2)C(=O)O1)c1ccc(Cl)s1 (stereo not given),inactive,
CCCCC(CC)CN1C(=O)C2C3C=CC(C3)C2C1=O (stereo not given),inactive,
CCOCC(O)COc1ccc(NC(=O)CC[S+](C)C)cc1 (stereo not given),inactive,

Compound,Potency,activation
Cn1c(=O)cc(Oc2ccc(F)cc2F)c2cnc(NCC(C)(C)O)nc21,30.6 µM (active),
COc1cc(Cl)ccc1Oc1ccc(Cl)cc1Cl,inactive,
CC(=O)c1cccc([N+](=O)[O-])c1,inactive,
Cc1cccc(C)c1OCC(=O)N[C@@H](Cc1ccccc1)[C@@H](O)C[C@H](Cc1ccccc1)NC(=O)[C@H](C(C)C)N1CCCNC1=O,29.8 µM (active),
CCCCCC[C@@H](O)C/C=C\CCCCCCCC(=O)OC,inactive,
CN(C)CCN(Cc1ccsc1)c1ccccn1,inactive,
CCCn1cnc2c1c(=O)n(CCCCC(C)=O)c(=O)n2C,inactive,
CN(C)c1ccc(CCO)cc1,inactive,
O=CC1CC=CCC1 (stereo not given),inactive,
CN(C)C(=O)NC1(c2ccccc2)CCN(CC[C@@]2(c3ccc(F)c(F)c3)CN(C(=O)c3ccccc3)CCO2)CC1,inactive,
CCOC(=O)Cc1cccc2ccccc12,inactive,
CC/C=C\CCOC(=O)CC,inactive,
CC[N+]1(CC)CCC(=C(c2ccccc2)c2ccccc2)C1C (stereo not given),inactive,
Nc1c(CC(=O)O)cccc1C(=O)c1ccc(Br)cc1,inactive,
Nc1ncn([C@H]2C[C@H](O)[C@@H](CO)O2)c(=O)n1,inactive,
C=C1[C@H]2CC[C@@H]3[C@H]2C(C)(C)CCC[C@]13C,inactive,
CCCCCCCN,inactive,
CCOC(=O)C1=C[C@]2(CC)CCCN3CCc4c(n1c1ccccc41)[C@@H]32,inactive,
S=C([S-])NCCNC(=S)[S-].[Mn+2],6.86 µM (active),
Cc1ccc(C(C)OC(=O)C2(C)CCC(C(=O)O)C2(C)C)cc1 (stereo not given),inactive,
